Experimental data: PubChem BioAssay (Tox21)
Inconclusive results are not listed. The source made the active and inactive calls. Unless noted, calls follow the shape of the dose curve; as a rule, active = well fitted curve in the direction sought with a large enough effect in the repeat runs; inconclusive = weak or mixed curves; inactive = no such curve, though single readings can be large; an effect the other way counts as inactive or inconclusive.

Columns and labels:
[1] = qHTS assay to identify small molecule agonists of the sonic hedgehog signaling (Shh) pathway (AID 1259368; calls by dose curve; also: series mostly up to about 92 µM; nearly all actives have a fitted effect of over 15% in size)
Outline: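 NIH/3T3-derived 3T3Gli1-Luc cells carrying a stably integrated Gli1 response element–firefly luciferase reporter were plated, left 4 hr at 37 C, then given compounds in DMSO for 24 hr. Luminescence was read 30 min after adding luciferase reagent.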

[2] = qHTS assay to identify small molecule antagonists of the sonic hedgehog signaling (Shh) pathway (AID 1259369; calls by dose curve; also: nearly all actives have a fitted effect of over 45% in size)
Outline: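 NIH/3T3-derived 3T3Gli1-Luc cells with stably integrated Gli1-Luc reporter were preincubated 4hr at 37 C, then given compounds in DMSO plus Shh conditioned medium and incubated 24hr. Firefly luciferase luminescence read after 30min reagent at room temperature.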

[3] = qHTS assay to identify small molecule agonists of the androgen receptor (AR) signaling pathway in the presence of an antagonist - cell viability counter screen (AID 1259379);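 also: MDA-kb2 human breast cancer cells carrying an MMTV luciferase reporter; series mostly up to about 92 µM; nearly all actives have a fitted effect of over 25% in size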
Outline: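 MDA-kb2 human breast carcinoma cells (stable MMTV-luciferase, AR/GR responsive) were seeded 3,000 cells/well, pre-incubated 5 hr at 37C without CO2, then given 3.0uM nilutamide and compounds at 15 concentrations for 16 hr. Viability was read by CellTiter-Fluor fluorescence.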

[4] = qHTS assay to identify small molecule agonists of the estrogen receptor beta (ER-beta) signaling pathway - cell viability counter screen (AID 1259380); also: nearly all actives have a fitted effect of over 30% in size
Outline: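 ER-beta-UAS-bla HEK293T cells in medium with 2% charcoal-stripped FBS were preincubated 6 hr at 37C, dosed with compound in DMSO for 16 hr, then after the bla read, CellTiter-Glo was added for 30 min at room temperature; luminescence recorded.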

[5] = qHTS assay to identify small molecule antagonists of the estrogen receptor beta (ER-beta) signaling pathway - cell viability counter screen (AID 1259382);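 also: HEK293T cells carrying ER-beta-UAS-bla reporter stimulated with estradiol; series mostly up to about 92 µM; nearly all actives have a fitted effect of over 55% in size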
Outline: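 ER-beta-UAS-bla HEK293T cells (2,000/well, 2% charcoal-stripped FBS) were pre-incubated 6 hr at 37C, then given compound plus 1nM final 17-beta-estradiol for 16 hr. Viability was read in the same wells by CellTiter-Glo luminescence after 30 min at room temperature.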

[6] = qHTS assay to identify small molecule agonists or antagonists of the thyroid stimulating hormone receptor (TSHR) signaling pathway - wild type cell line counter screen (AID 1259384; calls by dose curve)
Outline: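 Counter screen in untransfected Hek293: compounds (15-point titration, triplicate) plus phosphodiesterase inhibitor Ro20-1724 added after 18 h plating; 30 min RT. Intracellular cAMP via competitive d2/cryptate immunoassay, 1 h incubation.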

[7] = target: Estrogen receptor (Homo sapiens) (UniProt P03372); test: qHTS assay to identify small molecule agonists of the estrogen receptor alpha (ER-alpha) signaling pathway in the presence of an antagonist (AID 1259383; calls by dose curve; also: top concentration of the series differs between compounds; nearly all actives have a fitted effect of over 15% in size)
Outline: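 VM7Luc4E2 cells (endogenous full-length ER-alpha, 4×ERE-luciferase) were precultured 5 days in phenol red-free medium with 10% charcoal-stripped FBS, given 10.0nM ICI-182,780 (final), then treated with compounds at 15 concentrations for 22hr at 37C; luminescence read with ONE-Glo.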

Measured: Potency

Chain of Estrogen receptor (Homo sapiens) (P03372 whole entry, looked up): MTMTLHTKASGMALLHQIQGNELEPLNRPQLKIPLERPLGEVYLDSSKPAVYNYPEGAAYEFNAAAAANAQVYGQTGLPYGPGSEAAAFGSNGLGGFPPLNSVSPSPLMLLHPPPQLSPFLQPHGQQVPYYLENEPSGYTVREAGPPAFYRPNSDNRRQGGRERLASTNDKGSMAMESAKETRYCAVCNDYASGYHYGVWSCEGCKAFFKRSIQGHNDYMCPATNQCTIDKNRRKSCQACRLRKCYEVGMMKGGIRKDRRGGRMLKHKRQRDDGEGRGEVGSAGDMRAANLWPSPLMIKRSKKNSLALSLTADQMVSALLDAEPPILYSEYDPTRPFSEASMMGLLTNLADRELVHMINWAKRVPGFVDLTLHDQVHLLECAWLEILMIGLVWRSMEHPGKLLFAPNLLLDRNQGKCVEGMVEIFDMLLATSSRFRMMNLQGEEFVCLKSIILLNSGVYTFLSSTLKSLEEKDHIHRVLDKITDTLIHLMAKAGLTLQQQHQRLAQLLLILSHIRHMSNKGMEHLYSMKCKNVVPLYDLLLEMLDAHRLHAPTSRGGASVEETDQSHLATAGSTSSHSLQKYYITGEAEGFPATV

O=[N+]([O-])c1cccc(CCl)c1
inactive: [1] | [2] | [3] | [4] | [5] | [6]

O=c1[nH]c2ccccc2o1
inactive: [1] | [2] | [3] | [4] | [5] | [6]

CCN[C@@H](C)Cc1cccc(C(F)(F)F)c1
inactive: [1] | [2] | [3] | [4] | [5] | [7] | [6]

CCCC(C)C1(CC)C(=O)N=C(S)NC1=O (centres undefined)
inactive: [1] | [2] | [3] | [4] | [5]
